# Test results as given in PubChem BioAssay AID624297 (National Center for Advancing Translational Sciences (NCATS), 2012).
# The campaign covered roughly 340,000 compounds. About 6,200 (1.8%) were called active. Where a call stands in place of a potency, no number is given. Inconclusive results (about 10%) are left out. The sample as a whole holds a higher share of actives than the screen did. Unmarked numbers belong to inactive results. The call rests on the fitted dose curve; in most records, active means well fitted activation curve with a large enough effect; inconclusive means small, poorly fitted or top-dose-only effect; inactive means no such curve, though single readings can be large or run the other way.
# Experiment: A quantitative high throughput screen for small molecules that induce DNA re-replication in SW480 colon adenocarcinoma cells. Further: nearly all actives have a fitted effect of over 55% in size.
# Conditions: Hoechst DNA content imaging, 48 h; series mostly up to 46.1 µM
# Summary of the method: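 Hoechst fluorescence of nuclei (405 nm excitation, 500-530 nm emission) measured by plate-scanning imager after 48 hr compound exposure at 37 C; re-replication scored as increased number of nuclei with elevated intensity.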
# Potency means the concentration at half of the fitted maximal effect.
SMILES,Potency,re-replication activation
Oc1ccccc1CN1CCN(C(c2ccccc2)c2ccccc2)CC1,inactive,
CCCNC(=O)c1onc(CSc2ccc(F)cc2)c1C(=O)NC(C)C,inactive,
COc1ccc(-c2ccc3c(c2)[C@@H]2C[C@H](N(C)S(=O)(=O)c4ccccc4)[C@H]([C@H](C)O)C(=O)N2CC3)cc1,inactive,
Cc1cccc(C)c1NC(=O)C(Cl)C(=O)c1ccccc1 (centres undefined),16.4 µM (active),
CC(C(=O)N1CCc2ccccc21)N(C)CC(=O)Nc1ccc(F)cc1 (centres undefined),inactive,
COC(=O)CSC1=C(C#N)C(c2ccccc2OC)C(C(=O)OC)C(=O)N1 (centres undefined),,0.322% [at 9.22 µM]
O=C(NNc1nc(N2CCCC2)nc(N2CCCC2)n1)c1ccccc1,inactive,
CCc1nc(SCC(=O)NNC(=O)c2ccc(C)cc2)c2ccccc2n1,inactive,
COCC(C)n1c(SCc2ccc(C(=O)OC)o2)nc2ccccc2c1=O (centres undefined),18.4 µM (active),
COc1ccc(Nc2nnc(C)c3ccccc23)cc1,inactive,
Cc1cc(Cl)nc(NC(=O)Nc2cccc(Cl)c2)n1,inactive,
CCOc1ccc2nc(NCCNS(=O)(=O)c3ccccc3)c(C#N)cc2c1,18.4 µM (active),
Cc1ccc(/C=N/NC(=S)NC2CCCCC2)o1,inactive,
COc1cc(C#Cc2ccc3cc(CCCO)oc(=O)c3c2)cc(OC)c1,3.26 µM (active),
C=CCn1c(=O)n(C)c2c(=O)n(C)c(=O)n(C)c21,inactive,
O=C(NN=Cc1ccccc1)c1ccccc1,inactive,
Cc1cccn2c(=O)c3cc(C(=O)N4COCC4(C)C)n(C)c3nc12,inactive,
CCOc1ccc(N(C(=O)c2snc(C(N)=O)c2N)C(C(=O)NCC2CCCO2)c2c[nH]c3ccccc23)cc1 (centres undefined),inactive,
CCOc1ccccc1NC(=O)CCc1ccc(C)o1,inactive,
CCOC(=O)c1ccc(N/C(=N/S(=O)(=O)c2ccccc2)c2ccccc2)cc1,20.6 µM (active),
O=S1(=O)CCOC[C@H](Cc2ccccc2)N1Cc1ccccc1Br,inactive,
C/C(=N\NC(=O)c1ccoc1C)c1ccccc1O,2.31 µM (active),
COc1ccc(CS(=O)/C(Cl)=C(/Cl)C(=O)Nc2ccc(OC)nc2)cc1 (centres undefined),0.259 µM (active),
O=[N+]([O-])c1cc2ccccc2nc1-c1ccccc1,inactive,
COC(=O)[C@]1(C)N[C@H](CN(C)C(=O)c2ccc(C(C)(C)C)cc2)[C@@H]2C(=O)N(C)C(=O)[C@@H]21,inactive,

SMILES,Potency,re-replication activation
O=C(NC1CCCC1)C(=O)c1c[nH]c2ccccc12,inactive,
CCCSc1ccc([C@H]2N[C@@](Cc3ccccc3)(C(=O)OC)[C@H]3C(=O)N(C)C(=O)[C@@H]23)cc1,inactive,
COc1ccc2ccccc2c1/C=N/NC(=O)c1cc(C)[nH]n1,inactive,
COC(=O)c1ccccc1NC(=O)Cc1ccccc1OC,inactive,
CNC(=S)NNC(=O)c1sccc1OCc1ccccc1,inactive,
Cc1cc(C(=O)OCC(=O)N2C(C)CCCC2C)c2ccccc2n1 (centres undefined),inactive,
O=C1c2ccccc2C(=O)N1Cc1cc(-c2ccccc2Cl)no1,inactive,
COc1ccc(C)cc1NC(=O)CN1c2cccc3cccc(c23)S1(=O)=O,inactive,
CCC(CO)Oc1cc(NC(=O)c2cccc(F)c2)c2ncn(C(C)C)c2c1 (centres undefined),inactive,
COc1ccccc1C(=O)OCC(=O)Nc1cccc(S(=O)(=O)NC2=NCCCCC2)c1,inactive,
O=C(COC(=O)Cc1ccc([N+](=O)[O-])cc1)NC1CCCCCC1,inactive,
COc1ccc(CCC(=O)Nc2ccc(Cl)c(S(=O)(=O)N3CCOCC3)c2)cc1OC,inactive,
Cc1cc(C)nc(Nc2n[nH]c(-c3ccccc3N)n2)n1,29.1 µM (active),
Cc1cccc(C(=O)OCC(=O)NC(C)C2CC3CCC2C3)c1O (centres undefined),inactive,
C[C@]12c3[nH]c4ccc(Cl)cc4c3CCN1C(=O)[C@@H](CC(=O)NCCCn1ccnc1)C[C@@H]2C(=O)N1CCOCC1,inactive,
Cc1noc(C)c1NC(=O)Nc1ccc2c(c1)C(=O)N([C@H](C)CO)C[C@H](C)[C@@H](CN(C)S(=O)(=O)c1cn(C)cn1)O2,inactive,
CN(CC(=O)NCCc1ccc(S(N)(=O)=O)cc1)CC(=O)Nc1ccc(Cl)cc1,inactive,
S=c1[nH]nc(-c2cccs2)n1/N=C/c1cccs1,inactive,
CNC(=O)COC(=O)c1cc(-c2ccc(OC)cc2)nc2ccccc12,inactive,
CC(C)CN1CC(C)C(=O)N(c2ccccc2)C1=S (centres undefined),inactive,
O=C(COC(=O)c1ccc(F)cc1)Nc1ccc2c(c1)OCO2,inactive,
COc1ccc(Nc2oc(-c3ccccc3Cl)nc2C#N)cc1,10.3 µM (active),
CC(Oc1ccc2c(-c3ccccc3)cc(=O)oc2c1)C(=O)NC(Cc1c[nH]c2ccccc12)C(=O)O (centres undefined),inactive,
Cc1cnc(NC(=O)CSc2nnc(-c3ccc(Cl)cc3Cl)n2N)s1,inactive,
